Assay outcomes: PubChem, National Center for Advancing Translational Sciences (NCATS)
The list is not random: actives were taken first. Their share in the collection is about 11%.
HP1b binding inh: HP1-beta chromodomain-methylated histone interaction inhibition; AlphaScreen HP1-beta / biotin-H3K9me3 peptide binding; AID 540317; Potency, µM (series often up to 114 µM), actives largely listed as inhibitors; P83916; 390,000 compounds, 0.56% hits; further: nearly all actives have a fitted effect of over 70% in size
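HP1-beta protein (50 nM final) preincubated 30 min at room temperature with biotinylated H3(1-18)K9me3 peptide (50 nM) in PBS pH 7.4, 0.01% Tween-20, then compound added for 30 min. AlphaScreen streptavidin donor/nickel chelate acceptor beads (10 ug/mL final), 30 min dark, luminescence read.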
JMJD2A Tudor: JMJD2A Tudor domain (human) inhibition; 390,000 compounds, 4.4% hits; AlphaScreen JMJD2A-Tudor / H3K4me3 peptide binding; O75164; Potency, µM (series often up to 114 µM), actives largely listed as inhibitors; further: nearly all actives have a fitted effect of over 50% in size
BAZ2B inh: blocks human BAZ2B; AlphaScreen BAZ2B-H3K14Ac peptide displacement; Potency, µM (highest dose often 114 µM), usual class: inhibitors; 360,000 compounds, 4.4% hits; AID 504333; further: nearly all actives have a fitted effect of over 60% in size
Target sequence (Q9UIF8 whole entry, looked up): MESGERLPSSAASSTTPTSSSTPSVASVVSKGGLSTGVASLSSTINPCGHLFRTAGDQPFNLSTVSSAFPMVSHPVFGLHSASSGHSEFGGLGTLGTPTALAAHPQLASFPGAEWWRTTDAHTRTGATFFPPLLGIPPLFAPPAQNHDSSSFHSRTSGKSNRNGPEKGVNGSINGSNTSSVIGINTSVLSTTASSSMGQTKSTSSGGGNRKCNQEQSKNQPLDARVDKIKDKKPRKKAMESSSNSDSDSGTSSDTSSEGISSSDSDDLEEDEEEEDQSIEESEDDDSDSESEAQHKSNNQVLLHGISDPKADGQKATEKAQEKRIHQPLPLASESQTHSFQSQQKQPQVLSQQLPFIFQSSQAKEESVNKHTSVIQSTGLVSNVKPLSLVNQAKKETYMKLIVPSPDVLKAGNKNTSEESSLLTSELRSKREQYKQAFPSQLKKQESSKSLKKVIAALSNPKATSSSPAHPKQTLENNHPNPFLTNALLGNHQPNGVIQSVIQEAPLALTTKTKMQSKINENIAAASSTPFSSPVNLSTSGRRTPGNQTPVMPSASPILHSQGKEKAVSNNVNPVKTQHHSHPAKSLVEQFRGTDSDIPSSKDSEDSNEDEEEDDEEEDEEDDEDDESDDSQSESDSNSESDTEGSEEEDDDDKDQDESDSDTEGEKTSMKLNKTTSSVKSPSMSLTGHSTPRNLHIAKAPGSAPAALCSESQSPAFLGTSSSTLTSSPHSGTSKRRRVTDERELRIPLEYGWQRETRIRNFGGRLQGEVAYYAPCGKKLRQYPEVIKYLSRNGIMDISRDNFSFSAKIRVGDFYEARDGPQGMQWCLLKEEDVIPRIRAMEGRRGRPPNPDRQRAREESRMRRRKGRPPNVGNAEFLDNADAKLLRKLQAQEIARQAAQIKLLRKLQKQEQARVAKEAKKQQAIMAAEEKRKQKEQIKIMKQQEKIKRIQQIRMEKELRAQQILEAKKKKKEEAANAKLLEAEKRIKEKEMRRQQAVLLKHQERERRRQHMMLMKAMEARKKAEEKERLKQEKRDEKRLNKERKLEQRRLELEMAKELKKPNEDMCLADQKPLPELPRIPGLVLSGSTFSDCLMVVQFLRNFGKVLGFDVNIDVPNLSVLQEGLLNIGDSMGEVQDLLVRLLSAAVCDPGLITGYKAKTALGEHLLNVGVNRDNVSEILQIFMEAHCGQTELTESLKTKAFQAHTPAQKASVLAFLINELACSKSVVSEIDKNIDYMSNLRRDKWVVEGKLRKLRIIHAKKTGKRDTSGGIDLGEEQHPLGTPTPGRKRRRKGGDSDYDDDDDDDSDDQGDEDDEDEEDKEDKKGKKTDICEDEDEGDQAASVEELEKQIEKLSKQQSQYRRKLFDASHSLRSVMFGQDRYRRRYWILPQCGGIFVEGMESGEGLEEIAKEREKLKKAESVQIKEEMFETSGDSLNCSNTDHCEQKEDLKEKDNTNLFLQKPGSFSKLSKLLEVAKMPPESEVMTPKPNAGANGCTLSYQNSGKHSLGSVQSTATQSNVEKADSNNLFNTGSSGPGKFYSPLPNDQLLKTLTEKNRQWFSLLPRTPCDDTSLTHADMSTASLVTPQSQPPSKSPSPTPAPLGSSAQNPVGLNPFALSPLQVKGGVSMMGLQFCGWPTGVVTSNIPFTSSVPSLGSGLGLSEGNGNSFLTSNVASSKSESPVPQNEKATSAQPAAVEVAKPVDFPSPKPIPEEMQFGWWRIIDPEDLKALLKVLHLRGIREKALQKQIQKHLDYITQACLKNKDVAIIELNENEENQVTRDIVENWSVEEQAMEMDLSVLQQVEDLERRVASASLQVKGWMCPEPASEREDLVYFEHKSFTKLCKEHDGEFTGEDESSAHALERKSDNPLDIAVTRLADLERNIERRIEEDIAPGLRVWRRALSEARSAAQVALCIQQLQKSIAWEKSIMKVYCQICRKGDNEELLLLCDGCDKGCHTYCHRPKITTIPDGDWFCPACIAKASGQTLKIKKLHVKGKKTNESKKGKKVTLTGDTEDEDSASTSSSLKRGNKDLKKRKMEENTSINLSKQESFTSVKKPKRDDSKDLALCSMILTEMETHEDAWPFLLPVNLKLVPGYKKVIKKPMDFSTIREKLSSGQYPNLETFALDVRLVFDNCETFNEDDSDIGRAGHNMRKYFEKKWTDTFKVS
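AlphaScreen luminescence quantifies BAZ2B engagement of H3K14Ac peptide; the protein and biotinylated peptide are both at 50 nM final, buffer PBS pH 7.4 with 0.01% Tween-20, all steps at room temperature.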
G9a block: G9a (human) methyltransferase inhibition; AID 504332; G9a H3K9 monomethylation, AlphaScreen, 2 h; 350,000 compounds, 8.8% hits; Potency, µM (series often up to 102 µM), usual class: inhibitors; further: nearly all actives have a fitted effect of over 75% in size
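Enzyme 20 nM + cpd, 15 min RT; add b-H3K9 pep 500 nM / SAM 20 uM; 2 h RT; anti-H3K9me1 Ab 0.5 ug/mL + SA donor / anti-rabbit acceptor beads 20 ug/mL each, 10 min; AlphaScreen read.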
L3MBTL1 inh: L3MBTL1 (human) inhibition; Q9Y468; AlphaScreen L3MBTL1–H3K9me1 peptide binding; Potency, µM (highest dose often 57.1 µM), most hits filed as inhibitors; 230,000 compounds, 0.66% hits; AID 485360; further: nearly all actives have a fitted effect of over 60% in size
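AlphaScreen proximity signal between nickel-chelate acceptor and streptavidin donor beads (final 10 ug/mL) reports binding of 50 nM L3MBTL1 to 75 nM biotin-H3 K9me1 peptide; complex incubated with compounds 30 min at room temperature; cefsulodin titration as control.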
Each line names hits and unclear results; the compound was inactive in the other large screens. The call rests on the fitted dose curve; in most records, active means well fitted inhibition curve with a large enough effect; inconclusive means small, poorly fitted or top-dose-only effect; inactive means no such curve, though single readings can be large or run the other way.

Clc1nssc1=Nc1ccccc1	HP1b binding inh 35µM, JMJD2A Tudor 79µM, BAZ2B inh 28µM, G9a block 2µM (no result: L3MBTL1 inh)
O=C(O)CC(c1ccccc1)n1cccc1 (stereo not given)	none
O=C(O)CN1C(=O)/C(=C\c2cc(Br)ccc2OCc2ccc(Cl)cc2)SC1=S	JMJD2A Tudor 56µM, BAZ2B inh 50µM, G9a block 14µM (no result: L3MBTL1 inh)
CSc1ccccc1C(=O)NCc1ccc(S(N)(=O)=O)cc1	G9a block inconclusive (no result: L3MBTL1 inh)
O=S(=O)(c1cc(Cl)ccc1Cl)N1CCN2CCCC2C1 (stereo not given)	none
O=C(O)c1ccccc1NC(=S)NC(=O)c1cccc2ccccc12	BAZ2B inh inconclusive, G9a block 50.1µM
Cc1ccc(-c2c3c(=O)n(C)c(=O)n(C)c3c3c(C)nc4ccccc4n23)cc1	none (no result: L3MBTL1 inh)
O=C(Nc1nnc(SCc2ccccc2)s1)c1cccc([N+](=O)[O-])c1	G9a block 79µM
COc1cc(C2C(C#N)=C(N)Oc3cc(C)n(Cc4ccccn4)c(=O)c32)cc2c1OCO2 (stereo not given)	BAZ2B inh inconclusive, G9a block 50µM (no result: HP1b binding inh, JMJD2A Tudor)
CC(C)(C)C1CCC(N2CCN(c3ccccc3)CC2)CC1 (stereo not given)	none (no result: G9a block)
Clc1nc(Cl)nc(-c2cn(-c3ccccc3)c3ccccc23)n1	JMJD2A Tudor 79.4µM, BAZ2B inh inconclusive, G9a block 12.6µM
CCCCn1c(=N)n(CCCOc2ccc(F)cc2)c2ccccc21	none (no result: L3MBTL1 inh)
COc1ccccc1CC(=O)N1CCN(c2ccccc2F)CC1	none
Oc1ccccc1/C=N/Nc1nccnc1Cl	JMJD2A Tudor inconclusive, BAZ2B inh 35.5µM (no result: L3MBTL1 inh)
CN(C)c1ccc(CNC(=O)c2cc(S(=O)(=O)N3CCOCC3)cn2C)cc1	G9a block 39.8µM
CN(C(=O)c1ccc2c(c1)N(Cc1cccc(Cl)c1)C(=O)c1ccccc1S2(=O)=O)C1CCCCC1	none (no result: L3MBTL1 inh)
CCN(CC)c1ccc(/C=N/N2CCN(Cc3ccc(Cl)cc3)CC2)c(O)c1	HP1b binding inh inconclusive, JMJD2A Tudor inconclusive, BAZ2B inh 3.5µM, G9a block 10µM
COc1ccc(NC(=S)N2CCN(C/C=C/c3ccccc3)CC2)cc1OC	BAZ2B inh inconclusive (no result: G9a block)
COc1cccc(C(=O)N2CCOCC2)c1	L3MBTL1 inh inconclusive
COc1ccccc1NC(=O)c1oc2ccccc2c1NC(=O)Cc1ccccc1	none (no result: L3MBTL1 inh)
COc1cccc(NC(=O)/C=C/c2ccco2)c1	G9a block 35µM
Cc1ccc(NC2=C(NC(=O)c3ccccc3)C(=O)c3ccccc3C2=O)cc1Cl	HP1b binding inh 44.7µM, JMJD2A Tudor 14.1µM, BAZ2B inh 14.1µM, G9a block 2.24µM, L3MBTL1 inh inconclusive
Cc1[nH]c(=O)c(C#N)cc1-c1ccc2nccn2c1	G9a block 12.6µM (no result: HP1b binding inh, JMJD2A Tudor, BAZ2B inh, L3MBTL1 inh)
CC(C)NCCCCOc1ccc(Br)cc1Cl	JMJD2A Tudor 31.6µM (no result: G9a block)
COc1ccc(CCCC(=O)Nc2cc(C)ccc2OC)cc1	G9a block 79µM (no result: L3MBTL1 inh)
COc1ccc(NC(=O)CN2C(=O)CCn3nc(-c4cccn4C)cc32)cc1	JMJD2A Tudor inconclusive, BAZ2B inh inconclusive (no result: L3MBTL1 inh)
Cc1cc(C)nc(Nc2ccc(O)cc2)n1	none (no result: L3MBTL1 inh)
CC(=O)Nc1ccc(NS(=O)(=O)c2ccc3ccccc3c2)cc1	JMJD2A Tudor 28µM (no result: L3MBTL1 inh)
CN1CCN(C(=S)Nc2ccc(S(N)(=O)=O)cc2)CC1	G9a block 40µM
COc1ccc(NC(=O)C2CCCN(S(=O)(=O)c3ccc4c(c3)CCCC(=O)N4)C2)cc1OC (stereo not given)	none (no result: L3MBTL1 inh)
